The nature of test [1]: Nuclear factor erythroid 2-related factor 2/antioxidant responsive element (Nrf2/ARE) small molecule agonists: qHTS cell viability counter screen in human keratinocytes (AID 1919968; active = well fitted curve in the direction sought with a large enough effect in the repeat runs; an effect the other way counts as inactive or inconclusive; also: nearly all actives have a fitted effect of over 55% in size; also: potency is read from the fitted curve at half-maximal effect). An outline of the steps: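 Fluorescence read-out from CellTiter-Fluor after 1 h at 37 C. Wells held HaCaT-derived ARE-luciferase reporter cells (1,500/well) treated 23 h with DMSO-dissolved compounds. Run in the same wells as the luciferase agonist read.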

A short description of test [2]: Nuclear factor erythroid 2-related factor 2/antioxidant responsive element (Nrf2/ARE) small molecule agonists: luciferase reporter gene qHTS assay in human keratinocytes (AID 1919969). Also: nearly all actives have a fitted effect of over 35% in size. Also: potency is read from the fitted curve at half-maximal effect.
In test [3] the target is Gonadotropin-releasing hormone receptor (Homo sapiens) (UniProt P30968). Nature of the test: Human gonadotropin-releasing hormone receptor (GnRHR) small molecule agonists, calcium flux assay in GnRHR-HEK293 cells (AID 1920063). Also: nearly all actives have a fitted effect of over 35% in size. In short, it runs like this: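 Calcium-dye fluorescence, Ex/Em=480/540, recorded every 1 sec over 3 min after compound addition to GnRHR-HEK293 cells. Cells had been seeded 18 hours earlier and dye-loaded for 1 hour at 37 C. Fifteen concentrations, triplicates.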
Chain of Gonadotropin-releasing hormone receptor (Homo sapiens) (P30968 whole entry, looked up): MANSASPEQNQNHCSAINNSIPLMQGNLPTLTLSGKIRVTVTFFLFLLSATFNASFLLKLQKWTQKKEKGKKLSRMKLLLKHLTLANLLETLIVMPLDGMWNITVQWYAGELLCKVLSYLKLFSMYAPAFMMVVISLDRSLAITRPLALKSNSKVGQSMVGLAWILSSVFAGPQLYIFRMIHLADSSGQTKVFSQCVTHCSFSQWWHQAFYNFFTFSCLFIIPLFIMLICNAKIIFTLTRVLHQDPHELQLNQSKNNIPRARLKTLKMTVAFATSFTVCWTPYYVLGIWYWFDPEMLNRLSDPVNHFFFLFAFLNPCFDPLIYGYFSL

For test [4], the target named is KiSS-1 receptor (Homo sapiens) (UniProt Q969F8). The experiment in a line: Human kisspeptin (KISS1R) small molecule agonists, calcium flux assay in KISS1R-HEK293 cells (AID 1920064; active = well fitted curve in the direction sought with a large enough effect in the repeat runs; an effect the other way counts as inactive or inconclusive). An outline of the steps: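 Calcium flux read-out: kinetic fluorescence at Ex/Em=480/540, 1 s intervals over 3 min, after pin-tool compound addition to dye-loaded KISS1R-HEK293 cells. Fifteen concentrations, triplicates.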
Chain of KiSS-1 receptor (Homo sapiens) (Q969F8 whole entry, looked up): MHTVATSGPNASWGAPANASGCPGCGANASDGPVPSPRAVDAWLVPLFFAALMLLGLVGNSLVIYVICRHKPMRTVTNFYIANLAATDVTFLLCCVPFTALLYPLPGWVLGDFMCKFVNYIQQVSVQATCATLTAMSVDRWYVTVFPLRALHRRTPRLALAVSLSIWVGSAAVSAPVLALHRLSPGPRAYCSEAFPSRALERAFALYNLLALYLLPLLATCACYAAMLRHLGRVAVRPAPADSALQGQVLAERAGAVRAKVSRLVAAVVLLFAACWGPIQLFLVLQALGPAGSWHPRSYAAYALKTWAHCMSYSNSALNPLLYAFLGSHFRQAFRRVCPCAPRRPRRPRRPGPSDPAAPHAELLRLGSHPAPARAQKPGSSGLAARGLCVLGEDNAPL

The nature of test [5]: G protein-coupled receptor (GPCR) small molecule agonists, calcium flux assay: HEK293 wild type cell line counter screen (AID 1920065). An outline of the steps:
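Agonist mode; 18 h seeding at 37 C, 1 h dye load at 37 C; compounds pinned from DMSO, ATP as positive control; kinetic fluorescence 480/540 nm, 3 min, 1 s reads; 15 concentrations, triplicate.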

A short description of test [6]: p53 small molecule agonists, cell-based qHTS assay with human liver microsomes (AID 1963577). In short, it runs like this: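 Compounds act here after metabolic activation: human liver microsomes and NADPH, both at 0.5 mg/mL final, were co-added to p53RE-bla cells. Incubation ran 16 h at 37 C, followed by LiveBLAzer detection.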
Test [7] in a line: p53 small molecule agonists, cell-based qHTS assay with rat liver microsomes (AID 1963578). An outline of the steps: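 Read-out is beta-lactamase reporter fluorescence (LiveBLAzer, 2 h, room temperature, dark) in p53RE-bla cells treated 16 h at 37 C with compound, rat liver microsomes and NADPH, both 0.5 mg/mL final.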
Test [8] can be described thus: p53 small molecule agonists, cell-based qHTS assay with human liver microsomes: qHTS cell viability counter screen (AID 1963579). Also: nearly all actives have a fitted effect of over 45% in size. Also: potency is read from the fitted curve at half-maximal effect. In short, it runs like this:
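Cells carrying the p53 response-element beta-lactamase reporter are treated for 16 h at 37 C with test compounds in the presence of human liver microsomes and NADPH (both 0.5 mg/mL final); ATP-based CellTiter-Glo luminescence then reports viability.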

Test [9] in a line: p53 small molecule agonists, cell-based qHTS assay with rat liver microsomes: qHTS cell viability counter screen (AID 1963580). Also: nearly all actives have a fitted effect of over 45% in size. Also: potency is read from the fitted curve at half-maximal effect. In short, it runs like this: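 Counter screen for cytotoxicity under metabolic activation: rat liver microsomes and NADPH, 0.5 mg/mL final each, added with compounds to p53RE-bla HCT-116 cells; 16 h at 37 C, then ATP luminescence read.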
Test [10] is described as follows: p53 small molecule agonists, cell-based qHTS assay: qHTS cell viability counter screen (AID 1963581). Also: nearly all actives have a fitted effect of over 45% in size. Also: potency is read from the fitted curve at half-maximal effect. An outline of the steps:
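Cytotoxicity read-out: ATP-based luminescence (CellTiter-Glo, 30 min RT) measured in the same wells as the p53 reporter assay, HCT-116 p53RE-bla cells, 16 h compound exposure at 37 C.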

For test [11], the target named is 5-hydroxytryptamine receptor 2A (Homo sapiens) (UniProt P28223). The experiment in a line: 5-hydroxytryptamine receptor 2A (HTR2A) small molecule antagonists, cell-based qHTS assay (AID 1963586). Also: nearly all actives have a fitted effect of over 45% in size. An outline of the steps: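 CHO cells stably expressing human HTR2A were plated for 18 h at 37 C, then loaded with calcium dye for 1 h. Compounds were preincubated 5 min at room temperature before DOI (4 nM solution) was added. Kinetic fluorescence was read for 3 min.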
Chain of 5-hydroxytryptamine receptor 2A (Homo sapiens) (P28223 whole entry, looked up): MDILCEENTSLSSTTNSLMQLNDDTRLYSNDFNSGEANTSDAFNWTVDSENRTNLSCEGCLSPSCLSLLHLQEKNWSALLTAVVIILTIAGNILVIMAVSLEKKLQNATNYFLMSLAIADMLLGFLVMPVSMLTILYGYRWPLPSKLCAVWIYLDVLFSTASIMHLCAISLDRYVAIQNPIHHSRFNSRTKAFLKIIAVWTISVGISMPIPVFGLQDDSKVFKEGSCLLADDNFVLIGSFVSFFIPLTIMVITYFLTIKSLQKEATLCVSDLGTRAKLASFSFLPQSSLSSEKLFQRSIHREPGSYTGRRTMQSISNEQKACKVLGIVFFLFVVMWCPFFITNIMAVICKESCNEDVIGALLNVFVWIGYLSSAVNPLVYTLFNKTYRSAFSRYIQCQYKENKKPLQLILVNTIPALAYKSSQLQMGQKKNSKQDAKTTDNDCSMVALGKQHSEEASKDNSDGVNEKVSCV

The target of test [12] is Muscarinic acetylcholine receptor M1 (Homo sapiens) (UniProt P11229). Nature of the test: Cholinergic receptor muscarinic 1 (CHRM1) small molecule antagonists, cell-based qHTS assay (AID 1963588). Also: nearly all actives have a fitted effect of over 40% in size. In short, it runs like this: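 Compounds were tested at 15 concentrations in three independent runs. Dye-loaded CHRM1-CHO cells were exposed 5 min at room temperature before stimulation by acetylcholine added at 50nM. Intracellular calcium was read kinetically on FDSS for 3 min.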
Chain of Muscarinic acetylcholine receptor M1 (Homo sapiens) (P11229 whole entry, looked up): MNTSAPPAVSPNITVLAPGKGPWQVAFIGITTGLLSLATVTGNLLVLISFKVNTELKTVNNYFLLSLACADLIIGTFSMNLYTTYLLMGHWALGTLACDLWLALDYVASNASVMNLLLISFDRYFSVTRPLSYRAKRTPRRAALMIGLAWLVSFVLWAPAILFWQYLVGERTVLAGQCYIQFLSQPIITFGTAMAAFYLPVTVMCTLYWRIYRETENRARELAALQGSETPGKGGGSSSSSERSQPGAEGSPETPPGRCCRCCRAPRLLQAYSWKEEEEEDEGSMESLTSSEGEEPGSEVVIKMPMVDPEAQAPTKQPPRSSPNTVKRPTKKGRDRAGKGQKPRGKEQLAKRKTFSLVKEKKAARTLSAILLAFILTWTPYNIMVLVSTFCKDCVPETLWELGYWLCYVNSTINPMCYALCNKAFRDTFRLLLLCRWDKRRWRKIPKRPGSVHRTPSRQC

Test [13] has the same target. Nature of the test: Cholinergic receptor muscarinic 1 (CHRM1) small molecule agonists, cell-based qHTS assay (AID 1963589). Also: nearly all actives have a fitted effect of over 35% in size. An outline of the steps: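 Calcium flux read-out: kinetic fluorescence at 1 sec intervals after pin-tool compound addition to dye-loaded CHRM1-CHO cells (human M1). Agonist mode; 15 concentrations tested in triplicate independent runs.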
A short description of test [14]: cAMP Responsive Elements (CRE) small molecule antagonists, cell-based qHTS assay (AID 1963591; active = well fitted inhibition curve with a large enough effect in the signal ratio in the repeat runs, not every such curve was filed as active; the % refers to the signal ratio; also: potency is read from the fitted curve at half-maximal effect). An outline of the steps:
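HEK293T CRE-bla; 18 h preincubation; compound pin-transfer; NKH477 0.25 uM final, 3 h, 37 C; LiveBLAzer FRET substrate 2 h RT.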

Test [15] has as its target Beta-2 adrenergic receptor (Homo sapiens) (UniProt P07550). The experiment in a line: Adrenergic beta2 receptor (ADRB2) small molecule antagonists, cell-based qHTS assay (AID 1963592). Also: series mostly up to about 92 µM; nearly all actives have a fitted effect of over 50% in size. In short, it runs like this: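 Assay format: CHO-ADRB2 cells, 18-20hr seeding at 37C/5% CO2, then compound plus 1nM isoproterenol agonist mix for 0.5hr RT. Homogeneous time-resolved fluorescence cAMP detection after 1hr, expressed as 665/615 nm ratio.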

Test [16] addresses D(2) dopamine receptor (Homo sapiens) (UniProt P14416). The experiment in a line: Dopamine D2 receptor (DRD2) small molecule agonists, cell-based qHTS assay (AID 1963594). Also: nearly all actives have a fitted effect of over 35% in size. In short, it runs like this:
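HEK293 cells stably expressing DRD2 were cultured 24 h at 37 C, then given Ro20-1724 (0.1 mM final) and compounds for 10 min at room temperature. NKH477 (200nM) was then added for 30 min. cAMP was read by HTRF.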

The target is the same in test [17]. The experiment in a line: Dopamine D2 receptor (DRD2) small molecule antagonists, cell-based qHTS assay (AID 1963595; active = well fitted inhibition curve with a large enough effect in the signal ratio in the repeat runs, with a control signal flat; the % refers to the signal ratio). An outline of the steps:
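HEK293 cells stably expressing DRD2 were preincubated with 0.1 mM Ro20-1724, then with compound for 10 min at room temperature. Cells were stimulated with 200 nM NKH477 plus 12 nM quinpirole for 30 min, and cAMP was read by HTRF.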

The target of test [18] is 5-hydroxytryptamine receptor 2A (Homo sapiens) (UniProt P28223). Nature of the test: 5-hydroxytryptamine receptor 2A (HTR2A) small molecule agonists, cell-based qHTS assay (AID 1963587). Also: nearly all actives have a fitted effect of over 30% in size. In short, it runs like this: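 HTR2A-CHO cells, plated 18 h at 37 C/5% CO2, dye-loaded 1 h at 37 C; compounds in DMSO added by pin tool (agonist mode). Intracellular calcium flux read as kinetic fluorescence on FDSS over 2 min at 1 s intervals.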

Test [19] can be described thus: cAMP Responsive Elements (CRE) small molecule agonists, cell-based qHTS assay (AID 1963590). In short, it runs like this: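 Beta-lactamase reporter readout: LiveBLAzer B/G FRET substrate, 2 h at room temperature, added after 3 h compound treatment of CRE-bla HEK 293T cells at 37 C/5% CO2.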

Unmarked numbers belong to inactive results. Inconclusive results are not listed. Activity calls are given as the source filed them. Unless noted, calls follow the shape of the full dose curve.

Chain of D(2) dopamine receptor (Homo sapiens) (P14416 whole entry, looked up): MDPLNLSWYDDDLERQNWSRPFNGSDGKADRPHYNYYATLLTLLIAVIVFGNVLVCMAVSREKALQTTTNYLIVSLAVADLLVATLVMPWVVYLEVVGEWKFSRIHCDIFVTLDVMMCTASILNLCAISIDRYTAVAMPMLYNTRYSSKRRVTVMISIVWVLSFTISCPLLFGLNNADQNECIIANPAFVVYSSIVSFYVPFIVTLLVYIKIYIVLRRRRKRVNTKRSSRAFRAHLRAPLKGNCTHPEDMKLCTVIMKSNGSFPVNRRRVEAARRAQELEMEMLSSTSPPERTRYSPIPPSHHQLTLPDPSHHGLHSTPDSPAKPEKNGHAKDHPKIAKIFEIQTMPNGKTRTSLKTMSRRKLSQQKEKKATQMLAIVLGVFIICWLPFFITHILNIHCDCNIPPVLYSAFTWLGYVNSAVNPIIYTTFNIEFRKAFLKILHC
Chain of Beta-2 adrenergic receptor (Homo sapiens) (P07550 whole entry, looked up): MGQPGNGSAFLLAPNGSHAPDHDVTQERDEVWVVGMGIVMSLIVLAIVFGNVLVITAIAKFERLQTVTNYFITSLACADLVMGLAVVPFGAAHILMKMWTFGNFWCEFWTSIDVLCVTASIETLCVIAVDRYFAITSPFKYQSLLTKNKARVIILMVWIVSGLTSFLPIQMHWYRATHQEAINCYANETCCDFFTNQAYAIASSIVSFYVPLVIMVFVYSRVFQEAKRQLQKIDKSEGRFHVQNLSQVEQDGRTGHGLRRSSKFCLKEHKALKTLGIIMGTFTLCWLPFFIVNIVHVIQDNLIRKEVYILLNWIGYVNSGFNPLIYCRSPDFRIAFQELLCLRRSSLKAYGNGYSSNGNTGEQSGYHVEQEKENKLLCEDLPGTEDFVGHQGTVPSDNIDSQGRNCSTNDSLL

`Nc1ccc(Cl)c([N+](=O)[O-])c1`: the Potency entry in test [1], in test [3], in test [6], in test [7], in test [8] and in test [9] was “inactive” in each case. In addition, the Potency entry in [10], in test [11], in test [12], in test [13], in test [14] and in [15] was “inactive” in each case. The Potency result in [16] and in test [17] was “inactive” in each case. Moreover, the Potency in test [2] was 54.5 µM (active). For the same compound, the result in test [4] and in test [5] was inactive.
Consider `C=CC(=O)OCC1CCCO1` (stereo not given), for which the Potency entry in test [1], in test [2], in test [3], in test [6], in [7] and in test [8] was “inactive” throughout. For the same compound, the Potency entry in test [9], in test [10], in test [11], in test [18], in test [12] and in test [19] was “inactive” in each case. For the same compound, the Potency result in test [14] and in [17] was “inactive” throughout. For the same compound, the result in test [4] and in [5] was inactive.
Regarding `Nc1ccc(C(=O)Oc2ccccc2)c(O)c1`, the Potency entry in test [1], in test [2], in test [3], in test [6], in test [7] and in test [8] was “inactive” each time. The Potency entry in test [9], in test [10], in test [11], in test [18], in test [13] and in test [19] was “inactive” throughout. Besides, the Potency entry in test [16] and in [17] was “inactive” throughout. Further, the result in test [4] and in test [5] was inactive.
Consider `C/C=C/C(=O)OCC(C)C`, for which the Potency entry in [1], in test [2], in [3], in test [6], in test [7] and in test [8] was “inactive” each time. The Potency entry in [9], in [10], in [11], in [18], in [13] and in test [14] was “inactive” throughout. The Potency result in test [15], in test [16] and in test [17] was “inactive” throughout. The result in test [4] and in test [5] was inactive.
As for `N#CSc1ccc(N)c([N+](=O)[O-])c1`, the Potency is 43.5 µM (active) in test [1] and 24.5 µM (active) in [2]. In addition, the Potency result in test [3], in [6], in test [7], in test [8], in test [9] and in test [10] was “inactive” throughout. The Potency result in test [11], in test [12], in test [13], in [14], in test [15] and in test [17] was “inactive” in each case. Besides, the result in [4] and in test [5] was inactive.
For the compound `O=S1(=O)CC(Cl)(Cl)C(Cl)(Cl)C1`, the Potency in test [1] was 6.11 µM (active); in [2] it was 2.43 µM (active); in test [8] it was 5.76 µM (active); in [9] it was 18.2 µM (active); in test [10], 16.2 µM (active). The Potency result in test [3], in test [6], in test [7], in [11], in [18] and in test [13] was “inactive” in each case. Moreover, the result in [4] and in test [5] was inactive.
`CCCCCCCC`: the Potency entry in test [1], in [2], in test [3], in [6], in [7] and in test [8] was “inactive” in each case. Besides, the Potency result in test [9], in [10], in test [11], in test [12], in [13] and in test [19] was “inactive” each time. The Potency result in test [14], in test [15], in test [16] and in [17] was “inactive” in each case. For the same compound, the result in test [4] and in test [5] was inactive.
As to `CCN(C(=O)c1cc(C)cc(OC[C@H](C)Nc2ccncc2)c1)C(C)C`, the Potency entry in test [1], in test [2], in [3], in test [6], in test [7] and in test [8] was “inactive” each time. Also, the Potency entry in test [9], in [10], in test [18], in test [12], in test [13] and in test [15] was “inactive” each time. In addition, the Potency entry in [16] and in [17] was “inactive” each time. Moreover, the outcome in test [4] and in test [5] was inactive. In addition, the Potency in [14] was 21.4 µM (active).

For the origin of these results see PubChem BioAssay (Tox21).
